Assay results as given in PubChem BioAssay (Tox21).
Several values for one entry are separate records, joined by “and”; a condition that tells them apart may be missing. Equal entries are not always repeated. Results filed as inconclusive are left out. The source holds several records for some structures; these can differ, active in one and inactive in another. Activity calls are given as the source filed them. Unless noted, calls come from the whole dose curve; as a rule, active = well fitted curve in the direction sought with a large enough effect in the repeat runs; inconclusive = weak or mixed curves; inactive = no such curve, though single readings can be large; an effect the other way counts as inactive or inconclusive.

Key:
[1] = A CellTox Green Cytotoxicity Assay to monitor cytotoxicity in HepG2 cells - 0 hour (AID 1224882); note: nearly all actives have a fitted effect of over 35% in size
How it was run: (§1)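 Continuous culture of HepG2 cells with a membrane-impermeant DNA dye; rising fluorescence marks dead cells. Compound exposure lasted up to 40 h at 37 C, with reads every 8 h from 0 h.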

[2] = A CellTox Green Cytotoxicity Assay to monitor cytotoxicity in HepG2 cells - 32 hour (AID 1224883); note: nearly all actives have a fitted effect of over 50% in size; note: potency is the fitted concentration of half-maximal effect
How it was run: as §1

[3] = A CellTox Green Cytotoxicity Assay to monitor cytotoxicity in HEK293 cells - 8 hour (AID 1224884); note: nearly all actives have a fitted effect of over 35% in size; note: potency is the fitted concentration of half-maximal effect
How it was run: (§2)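 Each value comes from one timepoint of a single continuous run in which HEK293 cells with CellTox Green were exposed to compound for up to 40 h at 37 C, dye fluorescence rising with cell death.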

[4] = qHTS RealTime-Glo MT Cell Viability Assay in HepG2 cells - 16 hour (AID 1224885); note: nearly all actives have a fitted effect of over 50% in size; note: potency is the fitted concentration of half-maximal effect
How it was run: (§3)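 Viability was tracked continuously by NanoLuc luminescence from prosubstrate reduced by living HepG2 cells, at successive time points over 40 h of compound exposure. Cells with reagent were preincubated 5 h at 37 °C before compound addition.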

[5] = qHTS RealTime-Glo MT Cell Viability Assay in HEK293 cells - 24 hour (AID 1224886); note: nearly all actives have a fitted effect of over 50% in size; note: potency is the fitted concentration of half-maximal effect
How it was run: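 Viability tracked continuously by luminescence as live cells reduce a prosubstrate for NanoLuc; HEK293 cells preincubated 5 h, compound-treated at 37 C, and read at 0, 8, 16, 24, 32 and 40 h.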

[6] = qHTS RealTime-Glo MT Cell Viability Assay in HEK293 cells - 8 hour (AID 1224887); note: nearly all actives have a fitted effect of over 50% in size; note: potency is the fitted concentration of half-maximal effect
How it was run: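 qHTS format; HEK293 cells with NanoLuc/prosubstrate reagent, 37 C/5% CO2 for 5 h pre-dosing; compounds 23 nL in DMSO; luminescence at each time point reflects viable cells.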

[7] = A CellTox Green Cytotoxicity Assay to monitor cytotoxicity in HEK293 cells - 16 hour (AID 1224888); note: nearly all actives have a fitted effect of over 35% in size; note: potency is the fitted concentration of half-maximal effect
How it was run: as §2

[8] = qHTS RealTime-Glo MT Cell Viability Assay in HepG2 cells - 0 hour (AID 1224889); note: nearly all actives have a fitted effect of over 50% in size
How it was run: as §3

[9] = A CellTox Green Cytotoxicity Assay to monitor cytotoxicity in HepG2 cells - 8 hour (AID 1224890); note: nearly all actives have a fitted effect of over 45% in size; note: potency is the fitted concentration of half-maximal effect
How it was run: as §1

[10] = qHTS assay to identify small molecule antagonists of the estrogen receptor alpha (ER-alpha) signaling pathway using the BG1 cell line in the presence of 0.1 nM 17-beta-estradiol - cell viability counter screen (AID 1259241); note: nearly all actives have a fitted effect of over 40% in size; note: potency is the fitted concentration of half-maximal effect
How it was run: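 VM7Luc4E2 cells (endogenous ER-alpha, 4×ERE-luciferase), hormone-starved 5 days in charcoal-stripped FBS, were treated with compounds plus 0.1 nM 17beta-estradiol for 22 hr at 37C; viability read in same wells as CellTiter-Fluor live-cell protease fluorescence.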

[11] = qHTS assay to identify small molecule antagonists of the androgen receptor (AR) signaling pathway using the MDA cell line in the presence of 0.5 nM R1881 - cell viability counter screen (AID 1259242); note: nearly all actives have a fitted effect of over 45% in size; note: potency is the fitted concentration of half-maximal effect
How it was run: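 Fluorescence from CellTiter-Fluor, which reports protease activity of live cells, was read 30 min after reagent addition to MDA-kb2 cells that had been incubated 16 hr with compound and 0.5 nM R1881.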

[12] = biological target: Estrogen receptor (Homo sapiens) (UniProt P03372); assay: qHTS assay to identify small molecule antagonists of the estrogen receptor alpha (ER-alpha) signaling pathway using the BG1 cell line in the presence of 0.1 nM 17-beta-estradiol (AID 1259244); note: nearly all actives have a fitted effect of over 50% in size; note: potency is the fitted concentration of half-maximal effect
Sequence of Estrogen receptor (Homo sapiens) (P03372 whole entry, looked up): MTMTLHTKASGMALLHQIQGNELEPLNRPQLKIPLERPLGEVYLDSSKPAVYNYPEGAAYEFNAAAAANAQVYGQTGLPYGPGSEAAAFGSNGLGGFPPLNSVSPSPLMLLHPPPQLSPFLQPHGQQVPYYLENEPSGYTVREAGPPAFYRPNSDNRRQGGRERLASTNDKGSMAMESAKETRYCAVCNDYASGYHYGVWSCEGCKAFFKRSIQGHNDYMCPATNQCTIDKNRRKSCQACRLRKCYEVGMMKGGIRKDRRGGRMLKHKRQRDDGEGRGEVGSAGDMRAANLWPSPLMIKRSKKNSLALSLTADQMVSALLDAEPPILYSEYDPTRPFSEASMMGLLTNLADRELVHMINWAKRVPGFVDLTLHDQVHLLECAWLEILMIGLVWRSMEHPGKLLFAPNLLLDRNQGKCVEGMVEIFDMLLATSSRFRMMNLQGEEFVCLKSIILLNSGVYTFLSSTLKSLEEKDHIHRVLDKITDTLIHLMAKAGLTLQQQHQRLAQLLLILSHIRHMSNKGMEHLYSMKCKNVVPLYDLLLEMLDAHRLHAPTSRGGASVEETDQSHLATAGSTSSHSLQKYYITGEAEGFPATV
How it was run: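 Quantitative high-throughput screen in VM7Luc4E2 cells: compound plus 0.1 nM E2 (final), 22 h, 37C, 5% CO2; ONE-Glo added, 30 min room temperature, luminescence measured.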

[13] = qHTS assay to identify small molecule HDAC inhibitors (AID 1259364); note: top concentration of the series differs between compounds; nearly all actives have a fitted effect of over 45% in size
How it was run: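 Endogenous HDAC class I/II activity was measured in wild-type HCT-116 cells by HDAC-Glo luminescence after 2 h compound treatment.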

[14] = qHTS assay to identify small molecule HDAC inhibitors - cell viability counter screen (AID 1259365)
How it was run: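 Wild-type HCT-116 cells were seeded at 1,500 per well, incubated overnight at 37 C, then exposed to compounds in DMSO for 2hr. Viability was read by CellTiter-Glo luminescence after 30min at room temperature.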

[15] = qHTS assay to identify small molecule agonists of the sonic hedgehog signaling (Shh) pathway - cell viability counter screen (AID 1259366); note: nearly all actives have a fitted effect of over 50% in size; note: potency is the fitted concentration of half-maximal effect
How it was run: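 NIH/3T3-derived 3T3 Gli1-Luc cells (stable Gli1-responsive firefly luciferase reporter) were seeded, rested 4 hr at 37 C/5% CO2, then exposed to compounds in DMSO for 24 hr; viability was read by CellTiter-Fluor fluorescence in the same wells.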

[16] = qHTS assay to identify small molecule antagonists of the sonic hedgehog signaling (Shh) pathway - cell viability counter screen (AID 1259367); note: nearly all actives have a fitted effect of over 55% in size; note: potency is the fitted concentration of half-maximal effect
How it was run: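 NIH/3T3-derived Gli1-Luc reporter cells, 2,000/well, plated 4 hr before compound addition, then stimulated with conditioned medium for 24 hr at 37C. Viability measured in the same wells by CellTiter-Fluor fluorescence, reagent added at 23 hr for 1 hr.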

[17] = qHTS assay to identify small molecule agonists of the sonic hedgehog signaling (Shh) pathway (AID 1259368; calls by dose curve; note: series mostly up to about 92 µM; nearly all actives have a fitted effect of over 15% in size)
How it was run: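 Luminescent signal was taken as a measure of Gli1-controlled luciferase expression in stably transfected NIH/3T3-derived cells that had been treated for 24 hr with compounds delivered in DMSO.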

[18] = qHTS assay to identify small molecule antagonists of the sonic hedgehog signaling (Shh) pathway (AID 1259369; calls by dose curve; note: nearly all actives have a fitted effect of over 45% in size; note: potency is the fitted concentration of half-maximal effect)
How it was run: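 Screening used 3T3Gli1-Luc cells at 2,000 per well, compounds delivered in DMSO, and conditioned medium as agonist stimulus; plates incubated 24hr at 37 C and 5% CO2 before a 30min luciferase step.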

[19] = biological target: Androgen receptor (Homo sapiens) (UniProt P10275); assay: qHTS assay to identify small molecule antagonists of the androgen receptor (AR) signaling pathway using the MDA cell line in the presence of 0.5 nM R1881 (AID 1259243); note: nearly all actives have a fitted effect of over 50% in size
Sequence of Androgen receptor (Homo sapiens) (P10275 whole entry, looked up): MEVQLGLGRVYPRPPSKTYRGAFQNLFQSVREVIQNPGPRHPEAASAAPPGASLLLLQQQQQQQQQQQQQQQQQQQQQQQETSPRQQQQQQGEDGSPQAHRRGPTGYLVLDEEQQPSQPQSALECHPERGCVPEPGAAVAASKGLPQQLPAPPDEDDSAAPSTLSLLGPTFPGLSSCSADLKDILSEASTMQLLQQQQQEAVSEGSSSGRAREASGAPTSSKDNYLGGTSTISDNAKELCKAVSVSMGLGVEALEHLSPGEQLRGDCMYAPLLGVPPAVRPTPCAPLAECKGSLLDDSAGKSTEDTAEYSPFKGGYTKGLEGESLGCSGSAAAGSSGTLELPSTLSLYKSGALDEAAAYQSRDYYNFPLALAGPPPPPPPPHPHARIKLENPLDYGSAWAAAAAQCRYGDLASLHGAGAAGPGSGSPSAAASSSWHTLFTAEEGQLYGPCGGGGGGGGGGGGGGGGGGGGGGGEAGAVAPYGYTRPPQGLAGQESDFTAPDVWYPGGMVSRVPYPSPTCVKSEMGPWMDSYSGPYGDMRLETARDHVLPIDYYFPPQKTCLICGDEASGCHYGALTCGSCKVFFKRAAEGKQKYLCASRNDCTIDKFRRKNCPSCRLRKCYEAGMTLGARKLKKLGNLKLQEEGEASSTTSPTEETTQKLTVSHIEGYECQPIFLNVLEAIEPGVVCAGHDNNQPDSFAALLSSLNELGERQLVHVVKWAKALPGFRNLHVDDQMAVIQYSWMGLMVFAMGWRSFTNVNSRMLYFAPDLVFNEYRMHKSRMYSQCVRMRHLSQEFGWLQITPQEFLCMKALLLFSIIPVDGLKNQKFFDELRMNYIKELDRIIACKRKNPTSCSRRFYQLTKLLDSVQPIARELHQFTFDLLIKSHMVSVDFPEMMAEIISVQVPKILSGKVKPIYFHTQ
How it was run: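 Inhibition of R1881 (0.5 nM final) induced reporter signal was measured in human MDA-kb2 cells; note the MMTV promoter also responds to GR. Exposure lasted 16 hr at 37C.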

[20] = qHTS assay to identify small molecule phospholipidosis (PLD) inducers (AID 1259344; active = well fitted curve in the direction sought with a large enough effect; an effect the other way counts as inactive or inconclusive; note: potency is the fitted concentration of half-maximal effect)
How it was run: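 HepG2 cells, 900/well, treated with compound plus LipidTOX Red for 24 h at 37 C; amiodarone positive and DMSO negative controls. Fixed with paraformaldehyde/Hoechst, then high-content imaging scored LipidTOX pit count and integrated intensity per well and per cell.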

Measured: Potency

CC(C)CC(C)N (stereo not drawn)
inactive: [1] | [2] | [3] | [4] | [5] | [6] | [7] | [8] | [9] | [10] | [11] | [12] | [13] | [14] | [15] | [16] | [17]

CC(c1ccc(O)cc1)c1ccc(O)cc1
inactive and 61.1 µM (active): [15]
22.8 µM (active) and inactive: [18]
inactive: [1] | [2] | [3] | [4] | [6] | [7] | [8] | [9] | [10] | [11] | [12] | [13] | [14] | [16] | [17]
45.9 µM (active) and inactive: [5]

C[C@H]1O[C@@H](O[C@H]2[C@@H](O)C[C@H](O[C@H]3[C@@H](O)C[C@H](O[C@H]4CC[C@@]5(C)[C@H](CC[C@@H]6[C@@H]5CC[C@]5(C)[C@@H](C7=CC(=O)OC7)CC[C@]65O)C4)O[C@@H]3C)O[C@@H]2C)C[C@H](O)[C@@H]1O
inactive: [1] | [2] | [3] | [4] | [6] | [7] | [8] | [9] | [10] | [11] | [19] | [12] | [13] | [14] | [15] | [16] | [17] | [18]
active: [5] 34.9 nM and 84.9 nM | [20] 2 µM

COC[C@H](C)N(C(=O)CCl)c1c(C)csc1C
inactive: [1] | [2] | [3] | [4] | [5] | [6] | [7] | [8] | [9] | [10] | [11] | [12] | [13] | [14] | [15] | [16] | [17] | [18]

Cc1cc(Cl)ccc1O[C@H](C)C(=O)O
inactive: [1] | [2] | [3] | [4] | [5] | [6] | [7] | [8] | [9] | [10] | [11] | [12] | [13] | [14] | [15] | [16] | [17] | [18]

Cc1ccc(CCl)cc1
inactive: [1] | [2] | [3] | [4] | [5] | [6] | [7] | [8] | [9] | [10] | [11] | [19] | [12] | [13] | [14] | [15] | [16] | [17] | [18]

CC(C)(C)OO
inactive: [1] | [2] | [3] | [4] | [5] | [6] | [7] | [8] | [9] | [10] | [11] | [19] | [13] | [14] | [15] | [16] | [17] | [18]

COC12CC[C@@]3(C[C@@H]1C(C)(O)C(C)(C)C)[C@H]1Cc4ccc(O)c5c4[C@@]3(CCN1CC1CC1)[C@H]2O5 (stereo partly drawn)
inactive: [1] | [8] | [20] | [13] | [14] | [17]
active: [2] 38.6 µM | [3] 24.4 µM | [4] 43.4 µM | [5] 34.4 µM | [6] 38.6 µM | [7] 21.7 µM | [9] 43.4 µM | [10] 60.7 µM | [11] 54.1 µM | [12] 24.2 µM | [15] 24.2 µM | [16] 17.1 µM | [18] 4.82 µM

ClC1=C(Cl)[C@]2(Cl)[C@@H]3[C@@H](Cl)[C@@H](Cl)C[C@@H]3[C@@]1(Cl)C2(Cl)Cl
inactive: [1] | [2] | [3] | [4] | [5] | [6] | [7] | [8] | [9] | [10] | [11] | [19] | [12] | [13] | [14] | [16] | [17] | [18]

CCc1ccccc1C
inactive: [1] | [2] | [3] | [4] | [5] | [6] | [7] | [8] | [9] | [10] | [11] | [19] | [12] | [13] | [14] | [15] | [17] | [18]

Cn1[nH]nnc1=S
inactive: [1] | [2] | [3] | [4] | [5] | [6] | [7] | [8] | [9] | [10] | [11] | [12] | [13] | [14] | [15] | [16] | [17]

CC(C)CBr
inactive: [1] | [2] | [3] | [4] | [5] | [6] | [7] | [8] | [9] | [10] | [11] | [19] | [12] | [13] | [14] | [15] | [16] | [17] | [18]

Cc1ccc(C(=O)Cl)cc1
inactive: [1] | [2] | [3] | [4] | [5] | [6] | [7] | [8] | [9] | [10] | [11] | [19] | [12] | [13] | [14] | [15] | [16] | [17] | [18]
